# Test results published in PubChem BioAssay (NCATS).
# Several values for one entry are separate records, joined by “and”; a condition that tells them apart may be missing. Equal values may be shown once. A number with no mark means an inactive call. Records with an inconclusive call do not appear. Activity calls are given as the source filed them. Unless noted, calls follow the shape of the dose curve; as a rule, active = well fitted curve in the direction sought with a large enough effect; inconclusive = small, poorly fitted or top-dose-only effect, or another doubt; inactive = no such curve, though single readings can be large; an effect the other way counts as inactive or inconclusive.
# Legend:
# [1] = target: Cytochrome P450 1A2 (Homo sapiens) (UniProt P05177); assay: p450-cyp1a2 (AID 410; calls by dose curve; also: potency is read from the fitted curve at half-maximal effect)
# Cytochrome P450 1A2 (Homo sapiens), sequence (P05177 whole entry, looked up): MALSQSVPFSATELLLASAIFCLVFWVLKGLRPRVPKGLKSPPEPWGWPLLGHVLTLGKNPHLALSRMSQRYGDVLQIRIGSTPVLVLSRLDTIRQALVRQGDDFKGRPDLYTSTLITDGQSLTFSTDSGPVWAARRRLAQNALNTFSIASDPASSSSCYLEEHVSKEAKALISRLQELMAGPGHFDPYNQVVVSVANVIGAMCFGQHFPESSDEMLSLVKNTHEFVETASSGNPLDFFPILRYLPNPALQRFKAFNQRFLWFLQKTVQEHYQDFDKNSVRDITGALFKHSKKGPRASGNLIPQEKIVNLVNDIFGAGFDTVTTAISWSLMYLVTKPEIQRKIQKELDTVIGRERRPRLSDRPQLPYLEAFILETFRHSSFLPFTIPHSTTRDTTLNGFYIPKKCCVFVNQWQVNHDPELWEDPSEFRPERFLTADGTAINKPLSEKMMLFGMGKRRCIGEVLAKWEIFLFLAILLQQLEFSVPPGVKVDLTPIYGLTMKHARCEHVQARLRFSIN
# Method in brief: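 Human CYP1A2 (20nM) demethylated Luciferin-ME at its Km (100uM) in 100mM KPO4. After 10 min compound preincubation, NADPH regeneration ran the reaction 60 min at room temperature. Luciferin was read by luminescence, normalized to 57 uM furafylline.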
# [2] = NFAT Signaling Pathway (AID 444; active = well fitted curve in either direction with a large enough effect, not every such curve was filed as active;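 also: carbachol stimulus at about its EC50 of 1 µM final; % is scaled to controls: 0 for no effect and ±100 for the full control effect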); details: Jurkat NFAT-bla M1, carbachol, beta-lactamase ratio, 5 h; at 38 µM (top of the series)
# Method in brief: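 Jurkat cells carrying an NFAT-driven β-lactamase reporter and co-transfected muscarinic M1 receptor were treated with compound plus carbachol (1 uM final, an EC50 level) for 5 h at 37 °C. CCF4 loading followed for 1 h at RT; 460/530 nm ratio gave %activity.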
# [3] = Stat Signaling Pathway (AID 446; active = well fitted curve in either direction with a large enough effect, not every such curve was filed as active;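 also: ME-180 cervical cancer cells given 40 pM IL-6 alongside compound; SIE-controlled beta-lactamase reporter measured as 460/530 nm FRET emission ratio; % is scaled to controls: 0 for no effect and ±100 for the full control effect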); details: ME-180 SIE beta-lactamase reporter, IL-6 stimulated, 5 h; at 38 µM (top of the series)
# Method in brief: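 Screening format detects activators and inhibitors alike: ME-180 SIE-bla cells stimulated at 40 pM IL-6 for 5 hrs with compound, then dual-emission beta-lactamase read at 405 nm excitation.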
# [4] = target: Glucocorticoid receptor (Homo sapiens) (UniProt P04150); assay: GR-GFP Redistribution (AID 450;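 active = compounds whose dose series gives a full or clear partial fitted curve of increased nuclear translocation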; also: potency is read from the fitted curve at half-maximal effect); details: U2OS GR-GFP nuclear translocation, laser cytometry, 2 h
# Glucocorticoid receptor (Homo sapiens), sequence (P04150 whole entry, looked up, the tested form may be a part): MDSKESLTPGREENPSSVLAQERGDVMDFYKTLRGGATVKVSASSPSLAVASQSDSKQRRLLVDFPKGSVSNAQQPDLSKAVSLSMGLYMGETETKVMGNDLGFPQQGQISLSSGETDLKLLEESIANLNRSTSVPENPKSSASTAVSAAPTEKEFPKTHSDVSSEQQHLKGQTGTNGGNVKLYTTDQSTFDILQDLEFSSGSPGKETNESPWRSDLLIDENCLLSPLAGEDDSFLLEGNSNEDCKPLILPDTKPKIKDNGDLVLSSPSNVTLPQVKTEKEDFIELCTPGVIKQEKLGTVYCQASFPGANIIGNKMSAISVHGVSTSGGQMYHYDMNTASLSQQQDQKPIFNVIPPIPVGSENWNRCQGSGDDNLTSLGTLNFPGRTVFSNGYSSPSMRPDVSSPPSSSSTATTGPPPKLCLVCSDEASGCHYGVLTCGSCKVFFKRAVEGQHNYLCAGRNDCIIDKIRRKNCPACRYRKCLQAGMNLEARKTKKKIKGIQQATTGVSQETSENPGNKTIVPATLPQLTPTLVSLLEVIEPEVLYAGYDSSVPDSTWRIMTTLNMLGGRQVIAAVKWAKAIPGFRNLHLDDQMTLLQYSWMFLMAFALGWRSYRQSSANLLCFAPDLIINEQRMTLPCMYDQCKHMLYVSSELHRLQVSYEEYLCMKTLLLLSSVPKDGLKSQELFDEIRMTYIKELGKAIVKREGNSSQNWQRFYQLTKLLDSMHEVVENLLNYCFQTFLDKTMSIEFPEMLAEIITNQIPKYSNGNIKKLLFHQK
# [5] = target: Glucocorticoid receptor (Homo sapiens) (UniProt P04150); assay: GR-EFC Redistribution (AID 451; calls by dose curve; also: potency is read from the fitted curve at half-maximal effect); details: CHO-K1 GR-EFC translocation, beta-gal luminescence, 2 h
# Method in brief: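 CHO-K1 cells stably expressing nuclear-localized β-gal enzyme acceptor and GR fused C-terminally to the enzyme donor fragment; ligand-driven nuclear translocation restores β-gal by complementation. Compounds titrated up to 46 uM final, 2 h at 37 °C; luminescence read.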
# [6] = target: Mitogen-activated protein kinase 10 (Mus musculus) (UniProt Q61831); assay: JNK3 AlphaScreen Assay (AID 530; active = well fitted curve in either direction with a large enough effect, not every such curve was filed as active;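 also: kinase came from lysate of stimulated human HepG2 cells; potency is read from the fitted curve at half-maximal effect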)
# Method in brief: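 JNK3 came from HepG2 lysates pre-activated with IL-1beta and TNF-alpha and phosphorylated biotinylated GST-cJun (1-79) at 10 uM ATP, pH 7.6, room temperature. Compounds were titrated. AlphaScreen signal used anti-phospho-cJun (Ser73) antibody.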
# [7] = target: Guanine nucleotide-binding protein G(i) subunit alpha-1 (Homo sapiens) (UniProt P63096); assay: qHTS Assay for Inhibitors of RGS12 GoLoco Motif Activity (Green Fluorophore) (AID 879);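 also: 0% = labeled peptide with Gαi1 and full inhibition = labeled peptide alone without protein; negative values mean loss of peptide binding seen as reduced polarization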
# Guanine nucleotide-binding protein G(i) subunit alpha-1 (Homo sapiens), sequence (P63096 whole entry, looked up): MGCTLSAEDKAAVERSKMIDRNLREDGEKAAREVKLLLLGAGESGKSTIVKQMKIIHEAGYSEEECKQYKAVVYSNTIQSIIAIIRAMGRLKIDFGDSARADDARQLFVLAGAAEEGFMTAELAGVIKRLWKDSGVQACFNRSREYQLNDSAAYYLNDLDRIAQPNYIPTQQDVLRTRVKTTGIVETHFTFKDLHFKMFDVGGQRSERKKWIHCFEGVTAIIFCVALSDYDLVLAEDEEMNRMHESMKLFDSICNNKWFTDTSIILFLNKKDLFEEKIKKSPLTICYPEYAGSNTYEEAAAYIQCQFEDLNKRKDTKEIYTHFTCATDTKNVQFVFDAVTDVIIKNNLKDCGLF
# Method in brief: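 Fluorescence polarization assay: 50 nM Gαi1 with 10 nM FITC-labeled RGS12 GoLoco peptide in 10 mM Tris pH 7.5, 150 mM NaCl, 0.1 mM GDP, 0.05% NP40, 10 min at room temperature with compound.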
# [8] = target: Cytochrome P450 3A4 (Homo sapiens) (UniProt P08684); assay: qHTS Assay for Inhibitors and Substrates of Cytochrome P450 3A4 (AID 884); also: potency is read from the fitted curve at half-maximal effect; nearly all actives have a fitted effect of over 50% in size
# Cytochrome P450 3A4 (Homo sapiens), sequence (P08684 whole entry, looked up): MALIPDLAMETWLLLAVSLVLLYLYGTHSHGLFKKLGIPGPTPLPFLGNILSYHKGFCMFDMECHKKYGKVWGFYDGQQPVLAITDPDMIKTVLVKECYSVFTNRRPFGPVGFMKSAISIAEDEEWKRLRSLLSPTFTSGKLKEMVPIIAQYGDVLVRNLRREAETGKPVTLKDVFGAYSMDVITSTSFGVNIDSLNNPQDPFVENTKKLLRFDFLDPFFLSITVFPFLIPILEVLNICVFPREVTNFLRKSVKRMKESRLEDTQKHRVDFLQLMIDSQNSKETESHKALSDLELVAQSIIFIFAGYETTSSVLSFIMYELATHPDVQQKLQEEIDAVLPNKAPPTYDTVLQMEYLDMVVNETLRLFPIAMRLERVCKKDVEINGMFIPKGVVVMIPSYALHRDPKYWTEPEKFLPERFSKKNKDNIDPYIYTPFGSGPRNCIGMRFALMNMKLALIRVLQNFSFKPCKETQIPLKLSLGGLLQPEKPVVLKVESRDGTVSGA
# Method in brief: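 20 nM human CYP3A4 with 25 uM Luciferin-PPXE (at KM) in 200 mM KPO4, preincubated 10 min with compound; NADPH regeneration started a 60 min RT reaction. Luciferin detected by luminescence, normalized to 57 uM ketoconazole as full inhibition.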
# [9] = target: Cytochrome P450 3A4 (Homo sapiens) (UniProt P08684); assay: qHTS Assay for Activators of Cytochrome P450 3A4 (AID 885); also: nearly all actives have a fitted effect of over 65% in size
# Method in brief: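 Steps: enzyme/substrate mix dispensed; compound added, 10 min RT; NADPH regeneration solution added, 60 min RT; luciferin detection buffer stops reaction; 20 min later luminescence measured.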
# [10] = target: Cytochrome P450 2C19 (Homo sapiens) (UniProt P33261); assay: qHTS Assay for Inhibitors and Substrates of Cytochrome P450 2C19 (AID 899); also: potency is read from the fitted curve at half-maximal effect; nearly all actives have a fitted effect of over 60% in size
# Cytochrome P450 2C19 (Homo sapiens), sequence (P33261 whole entry, looked up): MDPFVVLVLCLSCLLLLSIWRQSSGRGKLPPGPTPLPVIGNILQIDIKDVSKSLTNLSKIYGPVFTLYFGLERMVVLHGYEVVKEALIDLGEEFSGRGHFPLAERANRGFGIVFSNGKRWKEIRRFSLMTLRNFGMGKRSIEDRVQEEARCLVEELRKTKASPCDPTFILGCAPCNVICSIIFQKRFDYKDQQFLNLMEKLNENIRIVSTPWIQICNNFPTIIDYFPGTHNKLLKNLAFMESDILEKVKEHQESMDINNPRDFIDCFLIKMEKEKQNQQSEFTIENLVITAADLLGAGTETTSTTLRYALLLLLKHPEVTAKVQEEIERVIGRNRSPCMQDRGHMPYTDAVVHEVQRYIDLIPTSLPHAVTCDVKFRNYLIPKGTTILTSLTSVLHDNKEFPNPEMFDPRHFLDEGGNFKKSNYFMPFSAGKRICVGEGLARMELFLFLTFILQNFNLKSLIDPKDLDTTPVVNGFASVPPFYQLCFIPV
# Method in brief: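 In 50mM KPO4, the reaction held 5nM enzyme and KM-level (10uM) Luciferin-H EGE; it ran 60 min at 37C after NADPH regeneration and a 10 min compound preincubation. Luminescence values were scaled to 57uM ketoconazole as complete inhibition.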
# [11] = target: Muscarinic acetylcholine receptor M1 (Rattus norvegicus) (UniProt P08482); assay: qHTS Assay for Antagonists of Acetylcholine Muscarinic M1 Receptor: Measurement of IP-One Response (AID 944); also: nearly all actives have a fitted effect of over 75% in size
# Muscarinic acetylcholine receptor M1 (Rattus norvegicus), sequence (P08482 whole entry, looked up): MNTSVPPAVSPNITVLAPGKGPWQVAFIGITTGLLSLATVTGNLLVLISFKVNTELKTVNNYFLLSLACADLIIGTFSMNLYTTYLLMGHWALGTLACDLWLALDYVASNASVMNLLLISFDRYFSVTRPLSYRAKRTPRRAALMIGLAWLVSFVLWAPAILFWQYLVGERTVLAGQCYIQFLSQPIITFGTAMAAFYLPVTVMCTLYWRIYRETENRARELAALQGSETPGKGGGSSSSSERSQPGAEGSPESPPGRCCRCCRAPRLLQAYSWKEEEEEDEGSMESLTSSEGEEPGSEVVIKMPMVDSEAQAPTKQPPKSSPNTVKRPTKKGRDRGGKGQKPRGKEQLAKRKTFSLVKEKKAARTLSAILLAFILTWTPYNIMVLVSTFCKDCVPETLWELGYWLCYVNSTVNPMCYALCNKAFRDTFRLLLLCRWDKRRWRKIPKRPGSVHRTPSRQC
# Method in brief: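 CHO cells expressing rat M1 receptor, recovered overnight, were pre-incubated 10 min with compound, then stimulated 30 min with carbachol at EC80 (200 nM) in LiCl-containing buffer, pH 7.4. IP1 accumulation was read by HTRF (620/665 nm).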
# [12] = target: Pyruvate kinase PKM (Homo sapiens) (UniProt P14618); assay: qHTS Assay for Activators of Human Muscle Pyruvate Kinase (AID 954; active = well fitted curve in the direction sought with a large enough effect, not every such curve was filed as active;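 also: 0% = uninhibited enzyme and -100% = no enzyme or full thiadiazolimine inhibition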)
# Pyruvate kinase PKM (Homo sapiens), sequence (P14618 whole entry, looked up): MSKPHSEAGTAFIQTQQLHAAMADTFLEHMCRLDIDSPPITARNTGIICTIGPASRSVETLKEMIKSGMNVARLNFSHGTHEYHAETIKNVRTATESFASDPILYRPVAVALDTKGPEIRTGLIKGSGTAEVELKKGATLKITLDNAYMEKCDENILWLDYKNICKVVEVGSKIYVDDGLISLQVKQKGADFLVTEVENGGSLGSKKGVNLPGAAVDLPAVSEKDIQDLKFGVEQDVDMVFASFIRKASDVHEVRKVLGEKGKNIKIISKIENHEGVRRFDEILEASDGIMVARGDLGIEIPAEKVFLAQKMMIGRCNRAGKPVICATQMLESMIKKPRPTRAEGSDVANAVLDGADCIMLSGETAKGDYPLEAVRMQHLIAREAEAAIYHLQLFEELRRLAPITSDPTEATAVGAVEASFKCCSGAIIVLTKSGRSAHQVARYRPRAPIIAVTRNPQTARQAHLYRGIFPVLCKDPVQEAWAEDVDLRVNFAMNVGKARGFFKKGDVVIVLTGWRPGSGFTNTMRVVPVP
# Method in brief: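 Reaction: 0.1 nM purified PKM2 with 0.5 mM phosphoenolpyruvate and 0.1 mM ADP, room temperature, 1 h. Readout: luciferase-based ATP luminescence after stop reagent. Activators judged against a 0.3 nM enzyme column.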
# [13] = target: Pyruvate kinase PKM (Homo sapiens) (UniProt P14618); assay: qHTS Assay for Inhibitors of Human Muscle Pyruvate Kinase (AID 958); details: purified human PKM enzyme activity
# Method in brief: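 Compound pinned into substrate mix (0.5 mM PEP, 0.1 mM ADP), then 0.1 nM PKM2 added; 1 h, RT. Stop/detection luciferase reagent added, luminescence read. Normalized to no-inhibition and no-enzyme or reference-inhibitor controls.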
# [14] = target: Pyruvate kinase (Leishmania mexicana) (UniProt Q27686); assay: qHTS Validation Assay for Activators of Leishmania Mexicana Pyruvate Kinase (AID 959)
# Pyruvate kinase (Leishmania mexicana), sequence (Q27686 2-499 E452W): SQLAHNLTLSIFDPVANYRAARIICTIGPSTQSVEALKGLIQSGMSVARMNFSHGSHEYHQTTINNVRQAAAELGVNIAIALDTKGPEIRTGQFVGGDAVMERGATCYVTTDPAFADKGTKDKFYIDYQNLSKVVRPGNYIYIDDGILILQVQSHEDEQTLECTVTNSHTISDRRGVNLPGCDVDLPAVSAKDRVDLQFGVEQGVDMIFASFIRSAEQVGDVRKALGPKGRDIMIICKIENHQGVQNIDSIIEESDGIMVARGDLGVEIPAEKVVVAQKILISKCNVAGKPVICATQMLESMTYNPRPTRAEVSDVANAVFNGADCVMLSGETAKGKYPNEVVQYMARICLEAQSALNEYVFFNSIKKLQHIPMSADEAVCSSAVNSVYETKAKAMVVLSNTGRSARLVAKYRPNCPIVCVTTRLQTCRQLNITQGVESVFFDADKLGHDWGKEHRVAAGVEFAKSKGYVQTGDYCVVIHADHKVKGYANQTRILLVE
# Method in brief: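 Eight-point qHTS titrations in triplicate, data normalized to DMSO neutral control. Reaction: 0.2 nM LmPYK E451W mutant, 0.5 mM PEP, 0.1 mM ADP, 7 mM MgCl2, pH 7.2, one hour at room temperature; luminescent ATP detection.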
# [15] = target: Alpha-galactosidase A (Homo sapiens) (UniProt P06280); assay: Counterscreen for Glucocerebrosidase Inhibitors: qHTS Assay for Human alpha-Galactosidase at pH 4.5 (AID 992); also: 0% is about no effect
# Alpha-galactosidase A (Homo sapiens), sequence (P06280 whole entry, looked up): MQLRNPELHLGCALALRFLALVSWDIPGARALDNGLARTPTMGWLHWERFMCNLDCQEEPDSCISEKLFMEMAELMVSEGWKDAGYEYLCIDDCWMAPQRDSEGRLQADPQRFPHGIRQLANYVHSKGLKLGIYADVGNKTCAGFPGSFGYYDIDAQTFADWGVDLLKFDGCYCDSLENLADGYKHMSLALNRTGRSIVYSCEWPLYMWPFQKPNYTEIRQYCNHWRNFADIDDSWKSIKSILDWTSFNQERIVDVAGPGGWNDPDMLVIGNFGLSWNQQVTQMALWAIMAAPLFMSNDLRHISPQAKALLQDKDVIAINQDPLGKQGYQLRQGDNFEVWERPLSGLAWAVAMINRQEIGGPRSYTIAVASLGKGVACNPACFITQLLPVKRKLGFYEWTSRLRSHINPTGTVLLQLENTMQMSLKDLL
# Method in brief: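 Concentration-response curves (0.7 nM to 77 uM final) were modeled with the Hill equation to give AC50. Reactions: 2 nM enzyme, 80 uM fluorogenic alpha-galactoside, pH 4.5 citric acid buffer, 20 min, room temperature.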
# [16] = target: alpha-glucosidase (Oryza sativa, rice) (UniProt Q653V4); assay: Counterscreen for Glucocerebrosidase Inhibitors: qHTS Assay for Rice alpha-Glucosidase at pH 5.0 (AID 997);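 also: 0% = full activity with enzyme and -100% = basal without enzyme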
# Method in brief: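 Rice alpha-glucosidase (4 nM final) with 400 uM 4-methylumbelliferyl-alpha-D-glucopyranoside in citrate buffer pH 5.0, 20 min at room temperature, stopped at pH 10; fluorescence 365/440 nm, compounds 0.7 nM–77 uM, AC50 from Hill fits.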
# [17] = target: DNA repair nuclease/redox regulator APEX1 (Homo sapiens) (UniProt P27695); assay: qHTS Validation Assay for Inhibitors of the Human Apurinic/apyrimidinic Endonuclease 1 (APE1) (AID 1705;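 also: TAMRA fluorescence gain over two minutes as APE1 cuts a quenched THF abasic duplex; % is scaled to controls: 0 for no effect and ±100 for the full control effect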)
# DNA repair nuclease/redox regulator APEX1 (Homo sapiens), sequence (P27695 whole entry, looked up): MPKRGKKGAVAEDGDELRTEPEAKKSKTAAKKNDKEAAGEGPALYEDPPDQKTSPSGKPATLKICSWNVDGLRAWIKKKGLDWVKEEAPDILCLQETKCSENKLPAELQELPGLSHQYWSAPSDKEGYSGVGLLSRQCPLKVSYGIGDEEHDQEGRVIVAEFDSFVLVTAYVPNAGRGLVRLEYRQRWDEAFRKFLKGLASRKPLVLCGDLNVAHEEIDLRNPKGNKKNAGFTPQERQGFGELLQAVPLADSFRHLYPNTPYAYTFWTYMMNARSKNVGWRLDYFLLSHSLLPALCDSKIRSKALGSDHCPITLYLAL
# Method in brief: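 Substrate: 50 nM final fluorophore/quencher THF-abasic duplex. Enzyme preincubated with compounds 15 min, RT. Progress derived from fluorescence difference, third minus first kinetic read.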
# [18] = qHTS for differential inhibitors of proliferation of Plasmodium falciparum line 7G8 (AID 1815);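 also: potency is read from the fitted curve at half-maximal effect; parasite growth measured after three days of incubation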
# [19] = qHTS for differential inhibitors of proliferation of Plasmodium falciparum line GB4 (AID 1816); details: Potency: Plasmodium falciparum GB4 proliferation inhibition;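 also: potency is read from the fitted curve at half-maximal effect; parasite growth measured after 72 h incubation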
compound,measurement,setting,value
O=Nc1c(-c2c(O)[nH]c3ccccc23)[nH]c2ccccc12,Potency,[1],200 nM (active) and 31.6 nM (active)
same,"activity change, negative = inhibition",[2],-23.6%
same,"activity, negative = inhibition",[3],-75% (active)
same,Potency,[4],> 46 µM
same,Potency,[5],> 46 µM
same,Potency,[6],3.16 µM (active)
same,outcome,[7],inactive
same,Potency,[8],7.94 µM (active)
same,Potency,[9],inactive
same,Potency,[10],6.31 µM (active)
same,Potency,[11],inactive
same,outcome,[12],inactive
same,Potency,[13],12.6 µM (active)
same,Potency,[14],inactive
same,outcome,[15],inactive
same,outcome,[16],inactive
same,Potency,[17],inactive
same,Potency,[18],1.26 µM (active)
same,Potency,[19],0.708 µM (active)
